Article PMC7862700, “An all-to-all approach to the identification of sequence-specific readers for epigenetic DNA modifications on cytosine”

Experiments:
Experiment in all cases: DAPPL (digital affinity profiling via proximity ligation, sequencing); 10 mM Tris-HCl pH 7.5, 50 mM NaCl, 1 mM DTT, 4% glycerol, room temperature, 30 min; GST-TFs on glutathione beads, 16-mer random dsDNA library, 0.1% formaldehyde crosslink after washing; high values mean tight binding
FEV = target: T1, FEV (Homo sapiens, UniProt Q99581 1-238); conditions: protein: recombinant; tags: N-terminal GST; dsDNA, one strand shown
T1 sequence: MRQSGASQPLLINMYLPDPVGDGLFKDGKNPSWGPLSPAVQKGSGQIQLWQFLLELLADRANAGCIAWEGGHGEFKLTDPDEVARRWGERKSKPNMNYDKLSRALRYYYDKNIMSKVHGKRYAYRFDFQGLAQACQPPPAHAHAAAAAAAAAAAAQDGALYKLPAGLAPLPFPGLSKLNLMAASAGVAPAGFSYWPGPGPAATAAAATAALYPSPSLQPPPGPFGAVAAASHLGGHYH
How it was run: (§1)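 Yeast served to express human transcription factors as GST fusions, which were then captured on glutathione beads and labelled with DNA barcodes. Pooled with a tag-only sample, they were incubated with 200 nmole of a 16-mer random double-stranded DNA library for 30 min at room temperature in Tris/NaCl/DTT/glycerol buffer, washed, crosslinked with 0.1% formaldehyde, ligated by proximity, amplified by PCR and sequenced. Dividing each hexamer's read frequency for a factor by its frequency for the tag-only sample gives the binding signal.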

ETV5 = ETV5 (Homo sapiens, UniProt P41161 1-510); conditions: protein: recombinant; tags: N-terminal GST; dsDNA, one strand shown
Sequence of ETV5 (P41161 whole entry): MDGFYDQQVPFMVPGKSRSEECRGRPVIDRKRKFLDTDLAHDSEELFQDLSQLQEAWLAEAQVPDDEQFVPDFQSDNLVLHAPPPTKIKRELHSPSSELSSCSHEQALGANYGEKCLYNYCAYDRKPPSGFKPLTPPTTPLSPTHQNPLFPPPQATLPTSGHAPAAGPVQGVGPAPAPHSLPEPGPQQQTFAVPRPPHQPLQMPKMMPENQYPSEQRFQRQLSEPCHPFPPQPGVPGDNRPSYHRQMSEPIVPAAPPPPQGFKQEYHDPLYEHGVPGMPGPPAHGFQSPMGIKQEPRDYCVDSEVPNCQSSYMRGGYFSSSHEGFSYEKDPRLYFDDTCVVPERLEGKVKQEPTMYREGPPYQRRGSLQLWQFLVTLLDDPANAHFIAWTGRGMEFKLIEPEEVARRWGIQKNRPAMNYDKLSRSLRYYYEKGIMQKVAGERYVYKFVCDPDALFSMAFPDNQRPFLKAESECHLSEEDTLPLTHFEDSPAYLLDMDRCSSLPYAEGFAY
How it was run: as §1

HSF1 = HSF1 (Homo sapiens, UniProt Q00613 1-529); conditions: protein: recombinant; tags: N-terminal GST; chain copies: 3; dsDNA, one strand shown
Sequence of HSF1 (Q00613 whole entry): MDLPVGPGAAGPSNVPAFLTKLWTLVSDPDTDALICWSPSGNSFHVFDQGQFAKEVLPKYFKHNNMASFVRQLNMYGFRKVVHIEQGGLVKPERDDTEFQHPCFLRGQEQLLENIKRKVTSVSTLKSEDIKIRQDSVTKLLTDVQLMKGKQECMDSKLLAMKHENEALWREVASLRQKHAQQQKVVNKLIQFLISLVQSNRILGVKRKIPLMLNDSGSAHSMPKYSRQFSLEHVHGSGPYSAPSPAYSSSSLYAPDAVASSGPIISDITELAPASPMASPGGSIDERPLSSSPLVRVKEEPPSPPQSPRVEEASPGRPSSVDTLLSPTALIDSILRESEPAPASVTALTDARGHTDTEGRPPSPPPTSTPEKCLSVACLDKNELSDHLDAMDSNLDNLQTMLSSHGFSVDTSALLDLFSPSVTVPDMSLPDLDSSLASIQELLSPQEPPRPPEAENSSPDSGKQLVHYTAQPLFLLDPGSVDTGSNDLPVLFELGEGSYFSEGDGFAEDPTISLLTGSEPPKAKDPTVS
How it was run: as §1

SPIC = target: T2, SPIC (Homo sapiens, UniProt Q8N5J4 1-248); conditions: protein: recombinant; tags: N-terminal GST; dsDNA, one strand shown
T2 sequence: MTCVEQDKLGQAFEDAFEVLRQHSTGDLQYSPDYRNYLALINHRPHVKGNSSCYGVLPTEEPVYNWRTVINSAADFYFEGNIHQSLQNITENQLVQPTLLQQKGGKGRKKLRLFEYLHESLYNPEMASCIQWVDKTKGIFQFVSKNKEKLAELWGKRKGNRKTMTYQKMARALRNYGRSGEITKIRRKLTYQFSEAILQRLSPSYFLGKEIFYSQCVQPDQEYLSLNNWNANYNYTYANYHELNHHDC
How it was run: as §1

ELF4 = ELF4 (Homo sapiens, UniProt Q99607 1-663); conditions: protein: recombinant; tags: N-terminal GST; dsDNA, one strand shown
Sequence of ELF4 (Q99607 whole entry): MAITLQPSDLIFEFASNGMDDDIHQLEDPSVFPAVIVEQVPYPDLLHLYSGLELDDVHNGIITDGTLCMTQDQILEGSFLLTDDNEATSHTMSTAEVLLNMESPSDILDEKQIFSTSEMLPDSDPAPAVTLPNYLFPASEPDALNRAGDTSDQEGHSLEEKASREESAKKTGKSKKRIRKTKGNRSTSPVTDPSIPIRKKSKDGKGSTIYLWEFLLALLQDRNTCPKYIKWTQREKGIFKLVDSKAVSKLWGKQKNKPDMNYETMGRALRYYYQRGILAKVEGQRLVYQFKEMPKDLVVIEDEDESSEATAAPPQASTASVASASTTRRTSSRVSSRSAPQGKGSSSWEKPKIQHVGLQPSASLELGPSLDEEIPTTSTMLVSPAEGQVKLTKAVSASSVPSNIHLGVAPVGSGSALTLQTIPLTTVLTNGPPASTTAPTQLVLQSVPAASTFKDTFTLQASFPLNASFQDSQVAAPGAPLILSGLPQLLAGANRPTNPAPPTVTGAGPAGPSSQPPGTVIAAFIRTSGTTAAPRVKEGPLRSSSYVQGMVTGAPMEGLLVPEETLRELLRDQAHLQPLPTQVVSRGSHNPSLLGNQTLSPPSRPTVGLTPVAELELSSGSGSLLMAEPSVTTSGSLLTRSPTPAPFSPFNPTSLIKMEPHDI
How it was run: as §1

ELK4 = target: T3, ELK4 (Homo sapiens, UniProt P28324-2 1-405); conditions: protein: recombinant; tags: N-terminal GST; dsDNA, one strand shown
T3 sequence: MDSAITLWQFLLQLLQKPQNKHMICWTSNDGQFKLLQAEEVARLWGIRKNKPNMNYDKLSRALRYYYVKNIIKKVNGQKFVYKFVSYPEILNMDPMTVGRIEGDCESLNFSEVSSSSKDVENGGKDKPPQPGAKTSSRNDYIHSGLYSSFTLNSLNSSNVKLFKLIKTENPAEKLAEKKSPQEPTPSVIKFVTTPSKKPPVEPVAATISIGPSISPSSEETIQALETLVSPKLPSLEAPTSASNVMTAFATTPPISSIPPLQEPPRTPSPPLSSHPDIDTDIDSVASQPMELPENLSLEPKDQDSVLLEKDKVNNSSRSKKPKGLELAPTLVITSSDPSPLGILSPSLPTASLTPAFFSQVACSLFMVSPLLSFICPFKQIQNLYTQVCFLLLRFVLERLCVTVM
How it was run: as §1

ETV2 = target: T4, ETV2 (Homo sapiens, UniProt O00321 1-342); conditions: protein: recombinant; tags: N-terminal GST; dsDNA, one strand shown
T4 sequence: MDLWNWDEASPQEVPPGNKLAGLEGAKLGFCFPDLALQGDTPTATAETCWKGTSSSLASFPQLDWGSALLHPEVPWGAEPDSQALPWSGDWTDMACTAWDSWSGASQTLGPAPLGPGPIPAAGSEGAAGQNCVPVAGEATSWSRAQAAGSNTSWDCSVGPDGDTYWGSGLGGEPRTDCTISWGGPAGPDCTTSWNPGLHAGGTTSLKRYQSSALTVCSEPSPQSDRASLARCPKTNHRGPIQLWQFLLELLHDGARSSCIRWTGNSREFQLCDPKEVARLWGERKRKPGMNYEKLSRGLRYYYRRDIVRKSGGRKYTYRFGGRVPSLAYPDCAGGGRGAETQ
How it was run: as §1

ELF3 = target: T5, ELF3 (Homo sapiens, UniProt P78545 1-371); conditions: protein: recombinant; tags: N-terminal GST; dsDNA, one strand shown
T5 sequence: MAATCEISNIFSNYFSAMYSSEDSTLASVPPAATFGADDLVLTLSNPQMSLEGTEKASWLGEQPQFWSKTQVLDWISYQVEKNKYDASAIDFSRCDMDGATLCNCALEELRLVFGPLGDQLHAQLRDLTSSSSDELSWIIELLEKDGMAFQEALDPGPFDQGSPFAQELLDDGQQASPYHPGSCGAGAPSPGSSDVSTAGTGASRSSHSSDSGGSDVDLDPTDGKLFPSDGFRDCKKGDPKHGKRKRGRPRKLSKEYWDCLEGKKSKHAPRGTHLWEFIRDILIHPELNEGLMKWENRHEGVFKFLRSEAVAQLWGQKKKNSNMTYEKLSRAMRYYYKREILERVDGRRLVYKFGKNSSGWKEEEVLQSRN
How it was run: as §1

CRX = CRX (Homo sapiens, UniProt O43186 1-299); conditions: protein: recombinant; tags: N-terminal GST; dsDNA, one strand shown
Sequence of CRX (O43186 whole entry): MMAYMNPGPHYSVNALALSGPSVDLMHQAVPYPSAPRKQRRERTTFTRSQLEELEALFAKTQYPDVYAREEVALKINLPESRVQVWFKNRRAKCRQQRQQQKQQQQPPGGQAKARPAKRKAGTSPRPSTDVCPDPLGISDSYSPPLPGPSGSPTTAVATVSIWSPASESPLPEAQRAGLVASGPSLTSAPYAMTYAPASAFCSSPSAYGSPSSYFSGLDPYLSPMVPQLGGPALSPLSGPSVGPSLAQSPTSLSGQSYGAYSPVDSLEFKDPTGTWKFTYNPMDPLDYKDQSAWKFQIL
How it was run: as §1

ETV1 = ETV1 (Homo sapiens, UniProt P50549 1-477); conditions: protein: recombinant; tags: N-terminal GST; dsDNA, one strand shown
Sequence of ETV1 (P50549 whole entry): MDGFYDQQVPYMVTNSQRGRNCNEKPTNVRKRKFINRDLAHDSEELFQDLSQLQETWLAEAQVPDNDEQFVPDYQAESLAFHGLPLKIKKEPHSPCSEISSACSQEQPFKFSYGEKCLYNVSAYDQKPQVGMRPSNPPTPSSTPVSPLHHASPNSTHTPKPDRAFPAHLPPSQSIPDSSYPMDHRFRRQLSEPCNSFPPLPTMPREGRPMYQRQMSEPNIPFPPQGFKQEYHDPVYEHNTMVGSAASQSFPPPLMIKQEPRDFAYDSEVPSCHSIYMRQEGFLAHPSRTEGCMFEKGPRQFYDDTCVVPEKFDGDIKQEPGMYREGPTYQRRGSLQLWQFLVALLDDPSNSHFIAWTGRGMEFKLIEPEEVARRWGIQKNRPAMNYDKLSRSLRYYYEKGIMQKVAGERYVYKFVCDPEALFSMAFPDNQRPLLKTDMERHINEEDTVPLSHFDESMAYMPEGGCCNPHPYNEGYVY
How it was run: as §1

| Sequence | binding signal (FEV) | binding signal (ETV5) | binding signal (HSF1) | binding signal (SPIC) | binding signal (ELF4) | binding signal (ELK4) | binding signal (ETV2) | binding signal (ELF3) | binding signal (CRX) | binding signal (ETV1) |
| --- | --- | --- | --- | --- | --- | --- | --- | --- | --- | --- |
| TGAACA | 1.21 fold enrichment (6-mer frequency, TF over GST control) | 1.2 fold enrichment (6-mer frequency, TF over GST control) | 1.18 fold enrichment (6-mer frequency, TF over GST control) | 1.29 fold enrichment (6-mer frequency, TF over GST control) | 1.24 fold enrichment (6-mer frequency, TF over GST control) | 1.4 fold enrichment (6-mer frequency, TF over GST control) | 1.27 fold enrichment (6-mer frequency, TF over GST control) | 1.3 fold enrichment (6-mer frequency, TF over GST control) | 1.06 fold enrichment (6-mer frequency, TF over GST control) | 1.27 fold enrichment (6-mer frequency, TF over GST control) |
| ATTATG | 1.13 fold enrichment (6-mer frequency, TF over GST control) | 1.26 fold enrichment (6-mer frequency, TF over GST control) | 1.68 fold enrichment (6-mer frequency, TF over GST control) | 1.42 fold enrichment (6-mer frequency, TF over GST control) | 1.22 fold enrichment (6-mer frequency, TF over GST control) | 1.11 fold enrichment (6-mer frequency, TF over GST control) | 1.03 fold enrichment (6-mer frequency, TF over GST control) | 1.48 fold enrichment (6-mer frequency, TF over GST control) | 2.58 fold enrichment (6-mer frequency, TF over GST control) | 1.21 fold enrichment (6-mer frequency, TF over GST control) |
| GTAAAT | 1.09 fold enrichment (6-mer frequency, TF over GST control) | 1.13 fold enrichment (6-mer frequency, TF over GST control) | 1.22 fold enrichment (6-mer frequency, TF over GST control) | 1.09 fold enrichment (6-mer frequency, TF over GST control) | 1.14 fold enrichment (6-mer frequency, TF over GST control) | 1.14 fold enrichment (6-mer frequency, TF over GST control) | 1.06 fold enrichment (6-mer frequency, TF over GST control) | 1.25 fold enrichment (6-mer frequency, TF over GST control) | 1.32 fold enrichment (6-mer frequency, TF over GST control) | 1.07 fold enrichment (6-mer frequency, TF over GST control) |
| CTACTA | 1.27 fold enrichment (6-mer frequency, TF over GST control) | 1.31 fold enrichment (6-mer frequency, TF over GST control) | 1.43 fold enrichment (6-mer frequency, TF over GST control) | 1.4 fold enrichment (6-mer frequency, TF over GST control) | 1.29 fold enrichment (6-mer frequency, TF over GST control) | 1.37 fold enrichment (6-mer frequency, TF over GST control) | 1.23 fold enrichment (6-mer frequency, TF over GST control) | 1.35 fold enrichment (6-mer frequency, TF over GST control) | 1.36 fold enrichment (6-mer frequency, TF over GST control) | 1.18 fold enrichment (6-mer frequency, TF over GST control) |
| CCCGTT | 1.13 fold enrichment (6-mer frequency, TF over GST control) | 1.21 fold enrichment (6-mer frequency, TF over GST control) | 1.03 fold enrichment (6-mer frequency, TF over GST control) | 1.07 fold enrichment (6-mer frequency, TF over GST control) | 1.15 fold enrichment (6-mer frequency, TF over GST control) | 1.06 fold enrichment (6-mer frequency, TF over GST control) | 1.18 fold enrichment (6-mer frequency, TF over GST control) | 1.26 fold enrichment (6-mer frequency, TF over GST control) | 1.02 fold enrichment (6-mer frequency, TF over GST control) | 1.03 fold enrichment (6-mer frequency, TF over GST control) |
| ATGACT | 1.4 fold enrichment (6-mer frequency, TF over GST control) | 1.43 fold enrichment (6-mer frequency, TF over GST control) | 1.21 fold enrichment (6-mer frequency, TF over GST control) | 1.47 fold enrichment (6-mer frequency, TF over GST control) | 1.41 fold enrichment (6-mer frequency, TF over GST control) | 1.39 fold enrichment (6-mer frequency, TF over GST control) | 1.41 fold enrichment (6-mer frequency, TF over GST control) | 1.46 fold enrichment (6-mer frequency, TF over GST control) | 1.25 fold enrichment (6-mer frequency, TF over GST control) | 1.36 fold enrichment (6-mer frequency, TF over GST control) |
| TATGGC | 1.36 fold enrichment (6-mer frequency, TF over GST control) | 1.33 fold enrichment (6-mer frequency, TF over GST control) | 1.2 fold enrichment (6-mer frequency, TF over GST control) | 1.17 fold enrichment (6-mer frequency, TF over GST control) | 1.2 fold enrichment (6-mer frequency, TF over GST control) | 1.2 fold enrichment (6-mer frequency, TF over GST control) | 1.41 fold enrichment (6-mer frequency, TF over GST control) | 1.29 fold enrichment (6-mer frequency, TF over GST control) | 1.34 fold enrichment (6-mer frequency, TF over GST control) | 1.25 fold enrichment (6-mer frequency, TF over GST control) |
